Potency and outcome data for seven molecules are collected here from PubChem BioAssay (Tox21).

Assay [1] is described as follows: qHTS assay to identify small molecule antagonists of the peroxisome proliferator-activated receptor delta (PPARd) signaling pathway - cell viability counter screen (AID 743213). Further: nearly all actives have a fitted effect of over 50% in size. Further: potency means the concentration at half of the fitted maximal effect. An outline of the steps:
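CellTiter-Glo was added to PPARd-bla HEK293H wells following 17 h compound treatment in the presence of 300 nM L165041. Luminescence was recorded after 30 min at room temperature.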
In general terms: In qHTS, concentration-response curves come from the screen itself.

Assay [2] is described as follows: qHTS assay to identify small molecule agonists of the farnesoid-X-receptor (FXR) signaling pathway - cell viability counter screen (AID 743218). Further: nearly all actives have a fitted effect of over 45% in size. Further: potency means the concentration at half of the fitted maximal effect. An outline of the steps: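 Same-well cytotoxicity check on FXR-UAS-bla HEK 293T cells: 5 h attachment, 16 h compound at 37 C, CellTiter-Glo luminescence read at room temperature after 30 min.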
Assay [3] is described as follows: qHTS assay to identify small molecule antagonists of the farnesoid-X-receptor (FXR) signaling pathway - cell viability counter screen (AID 743221; active means well fitted cell-killing curve with a large enough effect in the repeat runs, not every such curve was filed as active; further: nearly all actives have a fitted effect of over 50% in size; further: potency means the concentration at half of the fitted maximal effect). Summed up: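 Cytotoxicity is taken from ATP luminescence (CellTiter-Glo, 30 min, room temperature) in FXR-bla HEK 293T cells previously incubated 16 h at 37 C with compound and chenodeoxycholic acid at 50 uM final.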

Assay [4] can be described thus: qHTS assay to identify small molecule agonists of the vitamin D receptor (VDR) signaling pathway - cell viability counter screen (AID 743224). Further: nearly all actives have a fitted effect of over 50% in size. Further: potency means the concentration at half of the fitted maximal effect. An outline of the steps: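 Counter screen for cytotoxicity: VDR-bla cells at 2,000 cells/well, 16 h compound exposure, then CellTiter-Glo luminescence after the beta-lactamase measurement.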
Assay [5] deals with Bile acid receptor (Homo sapiens) (UniProt Q96RI1). Nature of the assay: qHTS assay to identify small molecule agonists of the farnesoid-X-receptor (FXR) signaling pathway (AID 743220; active means well fitted activation curve with a large enough effect in the signal ratio in the repeat runs, not every such curve was filed as active; the % refers to the signal ratio). An outline of the steps:
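FXR-UAS-bla HEK 293T cells carrying a UAS-driven beta-lactamase reporter were plated for 5 h at 37C/5% CO2, then exposed to DMSO-dissolved Tox21 10K compounds for 16 h at 37C. A LiveBLAzer B/G FRET substrate was loaded for 2 h at room temperature before fluorescence reading.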

For assay [6], the target named is Vitamin D3 receptor (Homo sapiens) (UniProt P11473). The experiment in a line: qHTS assay to identify small molecule agonists of the vitamin D receptor (VDR) signaling pathway (AID 743222; calls by dose curve). Summed up: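 Using LiveBLAzer B/G FRET detection, agonism was scored in VDR-bla cells exposed overnight (16 h, 37C) to DMSO-dissolved compounds; substrate incubation was 2 h at room temperature.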
Sequence of Vitamin D3 receptor (Homo sapiens) (P11473 whole entry, looked up): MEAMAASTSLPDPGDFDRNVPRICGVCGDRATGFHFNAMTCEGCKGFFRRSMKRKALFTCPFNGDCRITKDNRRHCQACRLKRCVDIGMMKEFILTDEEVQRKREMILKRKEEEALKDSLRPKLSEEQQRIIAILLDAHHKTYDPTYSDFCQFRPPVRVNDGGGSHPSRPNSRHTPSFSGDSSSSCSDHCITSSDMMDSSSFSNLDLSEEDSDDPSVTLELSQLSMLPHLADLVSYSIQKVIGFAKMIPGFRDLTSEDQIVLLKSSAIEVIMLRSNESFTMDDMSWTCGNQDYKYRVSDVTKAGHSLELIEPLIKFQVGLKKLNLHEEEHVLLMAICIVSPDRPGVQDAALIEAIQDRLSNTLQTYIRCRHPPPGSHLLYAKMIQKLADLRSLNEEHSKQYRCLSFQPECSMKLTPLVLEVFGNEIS

Several values for one entry are separate records, joined by “and”; a condition that tells them apart may be missing. Identical values can stand only once. Inconclusive results are not listed. Activity calls are given as the source filed them. Unless noted, the call rests on the fitted dose curve; in most records, active means well fitted curve in the direction sought with a large enough effect in the repeat runs; inconclusive means weak or mixed curves; inactive means no such curve, though single readings can be large; an effect the other way counts as inactive or inconclusive.

Sequence of Bile acid receptor (Homo sapiens) (Q96RI1 whole entry, looked up): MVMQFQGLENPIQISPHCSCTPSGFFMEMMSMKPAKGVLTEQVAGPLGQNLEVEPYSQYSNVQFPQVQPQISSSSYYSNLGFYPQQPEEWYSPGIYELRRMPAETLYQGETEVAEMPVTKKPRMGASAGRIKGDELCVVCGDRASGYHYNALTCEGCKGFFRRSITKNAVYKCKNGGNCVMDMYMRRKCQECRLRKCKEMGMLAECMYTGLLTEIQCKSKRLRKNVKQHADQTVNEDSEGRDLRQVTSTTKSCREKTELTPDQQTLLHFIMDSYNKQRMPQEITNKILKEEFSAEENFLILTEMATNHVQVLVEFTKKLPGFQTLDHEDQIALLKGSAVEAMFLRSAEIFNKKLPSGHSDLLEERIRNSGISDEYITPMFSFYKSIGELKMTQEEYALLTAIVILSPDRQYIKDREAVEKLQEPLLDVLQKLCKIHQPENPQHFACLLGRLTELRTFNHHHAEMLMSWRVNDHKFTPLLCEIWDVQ

For `Clc1ccc(COC(Cn2ccnc2)c2ccc(Cl)cc2Cl)cc1` (configuration not stated), the Potency in assay [1] was 40.7 µM (active) and 24.4 µM (active); in assay [2] it was 32.3 µM (active) and 19.4 µM (active) and 26.6 µM (active); in assay [3], 40.7 µM (active) and 17.3 µM (active) and 26.6 µM (active); in assay [4], 20.4 µM (active) and 13.7 µM (active) and 26.6 µM (active).

On to `COc1ccc(/C(=C/C(=O)N2CCOCC2)c2ccc(Cl)cc2)cc1OC`, for which the Potency result in assay [1], in assay [3], in assay [6] and in assay [4] was “inactive” throughout. Also, the call in assay [5] was inactive.

For `Cc1cc(C(C)(C)c2cc(C)c(O)c(C)c2)cc(C)c1O`, the values for the Potency in assay [1] and in assay [2] were 42.2 µM (active) and 47.4 µM (active), respectively. In addition, the result in assay [5] was inactive.

Take `c1ccc2cc3c(cc2c1)-c1cccc2cccc-3c12`: the Potency entry in assay [1], in assay [2], in assay [3] and in assay [4] was “inactive” throughout.

`Cc1c(Cl)c(=O)oc2cc(OP(=O)(OCCCl)OCCCl)ccc12`: the Potency entry in assay [1], in assay [2], in assay [3] and in assay [4] was “inactive” throughout.

Take `C[C@H]1O[C@@H](O[C@H]2[C@@H](O)C[C@H](O[C@H]3[C@@H](O)C[C@H](O[C@H]4CC[C@@]5(C)[C@H](CC[C@@H]6[C@@H]5CC[C@]5(C)[C@@H](C7=CC(=O)OC7)CC[C@]65O)C4)O[C@@H]3C)O[C@@H]2C)C[C@H](O)[C@@H]1O`: the Potency is 19.6 nM (active) and 84.1 nM (active) in assay [1]; 13.9 nM (active) in assay [3]; 15.6 nM (active) and 106 nM (active) in assay [4]. Besides, the molecule was called inactive in assay [5].

`CCOCn1c(-c2ccc(Cl)cc2)c(C#N)c(Br)c1C(F)(F)F`: the Potency is 30.9 µM (active) in assay [1], 12.3 µM (active) in assay [2] and 3.47 µM (active) in assay [4].
